Measured values from PubChem BioAssay (NCI).
The panel holds about 79,000 compounds, 15% with a hit somewhere; the sample as a whole holds those more often. Values without a mark were called inactive. The source made the active and inactive calls. Rule as the data show it: active = growth inhibition above about 70%; inactive = the rest.

How the values were obtained:
[1] = NCI Yeast Anticancer Drug Screen. Data for the rad50 strain (AID 155);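 also: 0% = growth of vehicle-only cultures of the same strain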; settings: S. cerevisiae rad50 strain growth inhibition, active compounds read high
How it was run: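 Readout: growth inhibition relative to vehicle-treated cultures. Compound exposure was carried out in a genetically defined yeast strain deficient in DNA damage repair.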

[2] = NCI Yeast Anticancer Drug Screen. Data for the mec2-1 strain (AID 157); settings: S. cerevisiae mec2-1 strain, active compounds read high
How it was run: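 Strain: mec2-1 (DNA repair/cell cycle alteration). Compound exposure, then growth measured; inhibition expressed relative to vehicle.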

[3] = NCI Yeast Anticancer Drug Screen. Data for the sgs1 mgt1 strain (AID 161);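 also: 0% = growth of cultures given vehicle only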; settings: S. cerevisiae sgs1 mgt1 strain, active compounds read high
How it was run: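 Test agents were incubated with a DNA-repair-mutant yeast strain. Growth was then read and compared against vehicle-treated controls.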

[4] = NCI Yeast Anticancer Drug Screen. Data for the cln2 rad14 strain (AID 165);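 also: 0% = growth equal to vehicle treated cultures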; settings: S. cerevisiae cln2 rad14 strain, active compounds read high
How it was run: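 Compounds are applied to the cln2 rad14 yeast strain, and growth is then compared with that of vehicle-treated cultures to give inhibition.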

[5] = NCI Yeast Anticancer Drug Screen. Data for the bub3 strain (AID 167); settings: S. cerevisiae bub3 mutant strain, active compounds read high
How it was run: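 Readout: yeast growth inhibition, expressed relative to vehicle-only wells. The test organism is a mutant strain from a panel with lesions in DNA repair or checkpoint genes.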

[6] = NCI Yeast Anticancer Drug Screen. Data for the mlh1 rad18 strain (AID 175); settings: S. cerevisiae mlh1 rad18 strain growth inhibition, active compounds read high
How it was run: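 Read-out is yeast growth inhibition, calculated against vehicle-only controls. The compound was applied to a strain engineered with DNA damage repair alterations.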

[7] = at 5.0 µM (retest, dose inferred, filed as 0.5)
[8] = at 50.0 µM (retest, dose inferred, filed as 5.0)

Molecule `CCOC(=O)C(=C=C=C(c1ccccc1)c1ccccc1)C(=O)OCC` has a growth inhibition [1, 7] of -3%, a growth inhibition [1, 8] of 6% and a growth inhibition ([1]; at 50.0 µM) of 33.9%. The growth inhibition [2, 7] was -2%, the growth inhibition [2, 8] was 17% and the growth inhibition ([2]; at 50.0 µM) was 23.5%. The growth inhibition [3, 7] was -3%, the growth inhibition [3, 8] was 40% and the growth inhibition ([3]; at 50.0 µM) was 78.2% (active). It also gave a growth inhibition [4, 7] of 0%, a growth inhibition [4, 8] of 1% and a growth inhibition ([4]; at 50.0 µM) of 50.1%. It also gave a growth inhibition [5, 7] of -4%, a growth inhibition [5, 8] of 6% and a growth inhibition ([5]; at 50.0 µM) of 31%. For the same molecule, the growth inhibition [6, 7] was -4%, the growth inhibition [6, 8] was 6% and the growth inhibition ([6]; at 50.0 µM) was 50.5%.

`O=C(CC(=O)c1ccc(O)cc1)c1ccccc1` gave a growth inhibition [1, 7] of -1%, a growth inhibition [1, 8] of 50% and a growth inhibition ([1]; at 50.0 µM) of 60.8%. It also gave a growth inhibition [2, 7] of -13%, a growth inhibition [2, 8] of 52% and a growth inhibition ([2]; at 50.0 µM) of 1.2%. For the same molecule, the growth inhibition [3, 7] was -1%, the growth inhibition [3, 8] was 66% and the growth inhibition ([3]; at 50.0 µM) was 21.2%. For the same molecule, the growth inhibition [4, 7] was -1%, the growth inhibition [4, 8] was 62% and the growth inhibition ([4]; at 50.0 µM) was 4.5%. The growth inhibition [5, 7] was -6%, the growth inhibition [5, 8] was 89% (active) and the growth inhibition ([5]; at 50.0 µM) was 48.7%. For the same molecule, the growth inhibition [6, 7] was 3%, the growth inhibition [6, 8] was 86% (active) and the growth inhibition ([6]; at 50.0 µM) was 58%.

Molecule `OC12C3C4CC5C(C4[C@@H]1Br)C2[C@@](O)(c1c(F)c(F)c(F)c(F)c1F)C53` (stereo not given in full) has a growth inhibition [1, 7] of 8%, a growth inhibition [1, 8] of 21% and a growth inhibition ([1]; at 50.0 µM) of 27.2%. For the same molecule, the growth inhibition [2, 7] was 3%, the growth inhibition [2, 8] was 8% and the growth inhibition ([2]; at 50.0 µM) was 11.6%. For the same molecule, the growth inhibition [3, 7] was 3%, the growth inhibition [3, 8] was 3% and the growth inhibition ([3]; at 50.0 µM) was 27.6%. The growth inhibition [4, 7] was 3%, the growth inhibition [4, 8] was 12% and the growth inhibition ([4]; at 50.0 µM) was 22.2%. The growth inhibition [5, 7] was 8%, the growth inhibition [5, 8] was 54% and the growth inhibition ([5]; at 50.0 µM) was 79.3% (active). The growth inhibition [6, 7] was 8%, the growth inhibition [6, 8] was 35% and the growth inhibition ([6]; at 50.0 µM) was 73.7% (active).

In the case of `O=C1NC(=Nc2ccccc2)C(=Nc2ccccc2)N1c1ccccc1`, the growth inhibition [1, 7] is reported as -8%, the growth inhibition [1, 8] is reported as 99% (active) and the growth inhibition ([1]; at 50.0 µM) is reported as 87.8% (active). The growth inhibition [2, 7] was -7%, the growth inhibition [2, 8] was 98% (active) and the growth inhibition ([2]; at 50.0 µM) was 90.8% (active). The growth inhibition [3, 7] was -7%, the growth inhibition [3, 8] was 99% (active) and the growth inhibition ([3]; at 50.0 µM) was 85.6% (active). The growth inhibition [4, 7] was -33%, the growth inhibition [4, 8] was 94% (active) and the growth inhibition ([4]; at 50.0 µM) was 85.8% (active). For the same molecule, the growth inhibition [5, 7] was -36%, the growth inhibition [5, 8] was 99% (active) and the growth inhibition ([5]; at 50.0 µM) was 89.5% (active). The growth inhibition [6, 7] was -2%, the growth inhibition [6, 8] was 99% (active) and the growth inhibition ([6]; at 50.0 µM) was 85.9% (active).

For `O=c1c(O)c(-c2ccc(Cl)cc2)oc2cc(O)ccc12`, the growth inhibition [1, 7] was 4%, the growth inhibition [1, 8] was 52% and the growth inhibition ([1]; at 50.0 µM) was 88.7% (active). For the same molecule, the growth inhibition [2, 7] was 2%, the growth inhibition [2, 8] was 86% (active) and the growth inhibition ([2]; at 50.0 µM) was 77.7% (active). The growth inhibition [3, 7] was 1%, the growth inhibition [3, 8] was 54% and the growth inhibition ([3]; at 50.0 µM) was 89.7% (active). It also gave a growth inhibition [4, 7] of -7%, a growth inhibition [4, 8] of -2% and a growth inhibition ([4]; at 50.0 µM) of -9.3%. It also gave a growth inhibition [5, 7] of 3%, a growth inhibition [5, 8] of 51% and a growth inhibition ([5]; at 50.0 µM) of 59.5%. The growth inhibition [6, 7] was 7%, the growth inhibition [6, 8] was 50% and the growth inhibition ([6]; at 50.0 µM) was 91.5% (active).
